# Hits are enriched below; roughly 9% of the tested compounds scored in any of these assays.
# HPGD inh: blocks human HPGD enzyme activity. purified HPGD, NADH fluorescence kinetic, PGE2 substrate. Potency, µM, inactives show at the top dose activity change, negative = inhibition, usual class: inhibitors. hit rate 4.3% among 150,000. AID 894; active means well fitted inhibition curve with a large enough effect, not every such curve was filed as active; inconclusive means small, poorly fitted or top-dose-only effect, or another doubt; inactive means no such curve, though single readings can be large or run the other way
# Target sequence (P15428 whole entry, looked up): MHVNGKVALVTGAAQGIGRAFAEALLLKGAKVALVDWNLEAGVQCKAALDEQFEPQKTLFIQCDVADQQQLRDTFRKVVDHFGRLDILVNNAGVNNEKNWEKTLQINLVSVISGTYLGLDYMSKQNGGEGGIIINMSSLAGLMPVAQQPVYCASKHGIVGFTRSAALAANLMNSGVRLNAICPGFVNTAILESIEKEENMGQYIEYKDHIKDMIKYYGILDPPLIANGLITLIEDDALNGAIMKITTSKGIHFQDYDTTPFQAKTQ
#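 20 nM HPGD preincubated 15 min at room temperature with compound in 50 mM Tris-HCl pH 8, 0.01% Tween 20. Started with 1 mM NAD+ and 30 uM prostaglandin E2; NADH fluorescence (360/450 nm) read 5 times over 30-s intervals, last minus first.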
# ALDH1A1 block: ALDH1A1 (human) enzyme inhibition; hit rate 7.3% among 220,000; P00352; Purified ALDH1A1, NADH fluorescence, propionaldehyde substrate; Potency, µM (highest dose often 75.3 µM), without a hit: at the highest dose activity, negative = inhibition, usual class: inhibitors; active means well fitted inhibition curve with a large enough effect, not every such curve was filed as active; inconclusive means small, poorly fitted or top-dose-only effect, or another doubt; inactive means no such curve, though single readings can be large or run the other way;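 further: plate controls were no enzyme wells and a reference inhibitor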
# Target sequence (P00352 whole entry, looked up): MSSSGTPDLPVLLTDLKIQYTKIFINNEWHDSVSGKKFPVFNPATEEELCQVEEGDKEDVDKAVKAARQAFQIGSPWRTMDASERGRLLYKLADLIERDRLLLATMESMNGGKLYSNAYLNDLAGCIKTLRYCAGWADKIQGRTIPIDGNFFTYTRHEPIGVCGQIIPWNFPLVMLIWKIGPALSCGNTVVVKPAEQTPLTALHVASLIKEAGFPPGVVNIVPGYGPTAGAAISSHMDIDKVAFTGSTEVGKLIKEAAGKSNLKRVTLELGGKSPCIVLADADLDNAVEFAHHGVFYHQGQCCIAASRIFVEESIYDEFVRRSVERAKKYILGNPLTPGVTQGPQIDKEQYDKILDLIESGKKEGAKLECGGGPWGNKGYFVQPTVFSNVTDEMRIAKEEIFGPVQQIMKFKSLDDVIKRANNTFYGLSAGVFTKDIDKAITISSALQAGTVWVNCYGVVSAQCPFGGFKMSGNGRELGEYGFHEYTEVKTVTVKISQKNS
# KinaseGlo FLuc: Kinase-Glo luciferase inhibition (counter-screen); Kinase-Glo luciferase, ATP luminescence, 8 min; Potency, µM (titrated, usually from 38.3 µM), inactives show at the highest dose activity change, negative = inhibition, hits mostly inhibitors; hit rate 0.28% among 200,000; AID 1379; further: nearly all actives have a fitted effect of over 60% in size
#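 Inhibition of Kinase-Glo luciferase light generation was assessed at 10 uM ATP in pH 7.2 imidazole buffer, with luminescence measured after eight minutes at ambient temperature.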
# LMNA splice mod: changes lamin A minigene splicing in HeLa cells; hit rate 0.01% among 200,000; Potency, µM (series often up to 46.1 µM), inactives show at the highest dose ratio change, negative = inhibition, usual class: inhibitors; HeLa LMNA splicing GFP/RFP minigene ratio, 48 h; active means well fitted inhibition curve with a large enough effect in the signal ratio, with a control signal flat, not every such curve was filed as active; inconclusive means small, poorly fitted or top-dose-only effect, or effect the other way, or a change in a side signal; the % refers to the signal ratio
#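 S3 HeLa cells stably expressing lamin A-EGFP splicing minigene plus DsRed2, 600 cells/well, 48 h compound exposure at 37C. Laser-scanning cytometry; analysed as GFP (500-530 nm)/RFP (575-640 nm) total intensity ratio; 0.5% DMSO vehicle.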
# IMPase Li cell: membrane-permeable IMPase blocker, potentiated with lithium; AID 1457; Potency, µM (top dose mostly 59.4 µM), without a hit: at the top dose activity, negative = IMPase inhibition, usual class: inhibitors; CHO-M1 cells, IP1 TR-FRET (IP-One), carbachol + lithium; hit rate 0.35% among 210,000;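 further: IP1 builds up when IMPase is blocked and the TR-FRET signal falls; plate controls were basal vehicle for no effect and high inhibitor control for full effect; nearly all actives have a fitted effect of over 50% in size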
#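 Test compounds were applied to CHO-M1 cells previously cultured for 16–30 h at 2000 per well. A small lithium amount accompanied them; after 30 min at 37C, IP1 was quantified by TR-FRET.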
# Starred values were filed as active, the others as inactive; ? = inconclusive; · = no result shown; ! = repeats disagree; [ ] = another dose, or the depositor's remark. Unless noted, the call rests on the fitted dose curve; in most records, active means well fitted curve in the direction sought with a large enough effect; inconclusive means small, poorly fitted or top-dose-only effect, or another doubt; inactive means no such curve, though single readings can be large; an effect the other way counts as inactive or inconclusive. Unless noted, on the % scale 0 is the no-effect control and ±100 the full control effect; potency means the concentration at half of the fitted maximal effect.
SMILES,HPGD inh,ALDH1A1 block,KinaseGlo FLuc,LMNA splice mod,IMPase Li cell
O=C1CC(N2CCN(c3ccc(F)cc3)CC2)C(=O)N1c1ccc2c(c1)OCO2 (stereo not drawn),·,18.9µM*,-0.8%,·,2.9%
COc1cc(NC(=S)N2CCN(C(=O)C3CCCO3)CC2)c(OC)cc1Cl (stereo not drawn),-14.6%,-1.7%,1.8%,3.4%,0.0%
CCC(C)NC(=O)Cn1c(-c2ccccc2)cc(C(C)=O)c1C (stereo not drawn),·,3.1%,5.4%,·,1.0%
COc1cccc(-c2noc(C3CCCN(C(=O)Cc4ccccc4)C3)n2)c1 (stereo not drawn),-0.7%,12.6µM*,0.3%,-12.0%,21.3%[38.3 µM]
CCN(CC)c1ccc(NC(=O)COc2ccccc2C#N)cc1S(=O)(=O)Nc1ccc(OC)cc1,-20.9%,22.4µM*,-0.3%,-8.4%,3.2%
COc1ccc(N(CC(=O)NCCSCc2ccco2)S(=O)(=O)c2ccccc2)cc1,·,?,-1.0%,·,15.0%
O=C(C(Cc1ccccc1)n1cccc1)N1CCCCCC1 (stereo not drawn),28.2µM*,-1.5%,3.1%,-6.3%,24.1%[38.3 µM]
CCOc1ccc(CNC(=O)C2CCN(C(=O)N3CC(CC)Oc4ccc(C)cc43)CC2)cc1OC (stereo not drawn),·,·,·,2.1%[46 µM],·
CCn1c(C)nc2cc(C(=O)N/N=C/c3ccc(O)c(O)c3O)ccc21,·,1.41µM*,-4.3%,·,7.9%
Cc1sc(NC(=O)c2ccco2)nc1-c1ccccc1,14.1µM*,-5.4%,7.1%,1.5%,-2.0%
COc1cccc(-c2nnc3sc(C4CCCCC4)nn23)c1,-27.9%,?,2.9%,-9.3%,22.0%[38.3 µM]
CSCCC1NC(=O)N(CC(=O)N2N=C(c3ccc(Cl)cc3)CC2c2ccco2)C1=O (stereo not drawn),·,-2.2%,-2.9%,·,-1.6%
Cc1ccc(OCCN2C(=O)C(=O)c3cccc(C)c32)cc1,·,0.199µM*,-0.2%,?,9.9%
CC1CC(C)CN(CC(=O)NC(c2ccccc2)c2ccccc2)C1 (stereo not drawn),·,11.2µM*,-4.8%,·,9.2%
Cc1nonc1OCC(C)(COc1nonc1C)NC(=O)c1ccccc1,-1.8%,2.6%,-1.1%,-7.3%,5.4%
CN(C)S(=O)(=O)Nc1ccc2c(c1)Cc1ccccc1-2,14.1µM*,8.5%,0.4%,-11.3%,19.5%[38.3 µM]
COc1ccc(/C=N/OC(=O)Nc2ccccc2)cc1[N+](=O)[O-],-4.2%,-39.2%,6.2%,-5.0%,-3.0%
CC1CCc2c(sc(NC(=O)CSc3nnc(-c4ccccc4)o3)c2C#N)C1 (stereo not drawn),-2.0%,-10.1%,1.2%,-19.6%,3.1%
CC1CC(C)CN(C(=O)C(C)N(C)CC(=O)Nc2ccc(Cl)cc2)C1 (stereo not drawn),·,?,·,·,3.7%
COc1cccc(S(=O)(=O)Nc2ccc(C(=O)NCc3ccco3)cc2)c1,?,28.2µM*,3.4%,-10.7%,18.7%
CCC(=O)Nc1ccccc1C(=O)OC(c1ccccc1)c1ccccc1,?,?,-2.3%,?,22.0%
Cc1ccc2c(c1)C1CCCC3C1N2CC(=O)N3Cc1ccccc1 (stereo not drawn),-23.4%,22.4µM*,-0.4%,-1.6%,16.8%[38.3 µM]
CCCCn1nnnc1SCC(=O)c1cc(Cl)ccc1OC,-25.6%,5.01µM*,2.3%,-1.2%,-2.4%[38.3 µM]
O=c1c(-c2ccco2)[n+]([O-])c2ccccc2n1OCc1ccccn1,-18.6%,10µM*,-1.0%,9.7%,29.1%[38.3 µM]
O=c1cc(N2CCCCC2)c(-c2ccccc2)nn1Cc1cccc(Cl)c1,-18.8%,22.4µM*,-3.3%,?,16.9%[38.3 µM]
SMILES,HPGD inh,ALDH1A1 block,KinaseGlo FLuc,LMNA splice mod,IMPase Li cell
N#Cc1c(/N=C/c2cccs2)sc2c1CCCCC2,?,?,?,9.2%,26.7%[38.3 µM]
O=C(CSc1ccccn1)Nc1ccc2c(c1)C(=O)c1ccccc1C2=O,-9.5%,25.1µM*,1.9%,-7.1%,-6.4%
Cc1cc(OCc2cc3c(cc2Cl)OCO3)c2c(C)cc(=O)oc2c1,·,0.178µM*,·,-4.8%,·
CC/C(=N/Nc1ccccc1C)c1cnnc(SC)n1,-21.5%,7.94µM*,-6.9%,?,-2.5%
CN1C(=O)/C(=C2\SC(=S)N(CC3CCCO3)C2=O)c2ccccc21 (stereo not drawn),-3.0%,?,-2.0%,0.1%,-10.2%[38.3 µM]
COc1ccc(NC(=O)COC(=O)c2c3c(nc4ccccc24)CCCC3)cc1Cl,-14.8%,1.7%,-4.3%,?,27.0%[38.3 µM]
COc1cc(C(=S)N2CCCC2)ccc1O,28.2µM*,14.1µM*,-1.3%,0.5%,-15.8%[38.3 µM]
Cc1nnc(SCc2ccccc2F)n1NCc1cccs1,31.6µM*,-8.7%,2.6%,-4.6%,15.7%[38.3 µM]
NC(=O)c1cc(N)ccc1N1CCCC1,-11.6%,-2.9%,-0.3%,-3.1%,13.1%[38.3 µM]
Cc1cccn2c(=O)c3cc(C(=O)N4CCN(C(=O)c5ccco5)CC4)n(C)c3nc12,?,?,-5.6%,1.2%,-8.1%[38.3 µM]
COc1ccc(NC(=O)CSc2nc3c(c(-c4cccs4)c2C#N)CN(C)CC3)cc1OC,-15.0%,14.1µM*,-0.8%,3.5%,6.7%[38.3 µM]
CCC(Sc1nc(-c2ccccc2)c(C#N)c(=O)[nH]1)C(=O)Nc1cc(C)on1 (stereo not drawn),-7.9%,6.2%,2.9%,6.7%,11.2µM*
c1ccc(-c2nc3c([nH]2)CCc2nonc2-3)cc1,·,4.47µM*,-6.1%,·,3.0%
COc1ccc(C(C)=O)cc1COC(=O)CNC(=O)c1cc(C)cc(C)c1,-13.4%,7.94µM*,2.8%,-1.9%,4.9%
CCOC(=O)NC(=O)COC(=O)c1ccc(Sc2ncn[nH]2)c([N+](=O)[O-])c1,·,-10.9%,1.6%,?,-4.6%
O=C(c1cccs1)c1no[n+]([O-])c1C(=O)c1cccs1,12.6µM*,0.282µM*,-2.5%,?,17.4%[38.3 µM]
Cc1nc(NC(=O)c2ccc([N+](=O)[O-])cc2Cl)sc1C(=O)N(C)C,14.1µM*,12.6µM*,-3.2%,15.2%,5.6%
O=C(CCN1C(=O)c2cccc3cccc(c23)C1=O)Nc1ccon1,·,?,-2.7%,·,-3.6%
Cc1ccc(S(=O)(=O)N2C(=O)C(c3ccccc3)SC2=Nc2ccccc2)cc1 (stereo not drawn),10µM*,8.91µM*,-1.3%,3.5%,9.7%[38.3 µM]
CC(=NCCCn1ccnc1)c1c(C)[nH]n(-c2ccc([N+](=O)[O-])cc2)c1=O,·,-0.8%,-17.8%,?,20.4%
O=C1CC(=O)N(c2ccccc2)N1c1ccccc1,-6.9%,-12.6%,-1.0%,-8.0%,1.0%
O=C1c2ccccc2C(=O)C12OC2c1cccc2ccccc12 (stereo not drawn),?,1µM*,-1.3%,-10.2%,1.9%
Cc1cccc(C2(c3cccc(C)c3)CC2C(=O)Nc2ccc([N+](=O)[O-])cc2O)c1 (stereo not drawn),17.8µM*,-3.9%,-2.2%,?,20.0%
O=C(Nc1ccccn1)C1CCN(S(=O)(=O)c2cccc3nonc23)CC1,-16.4%,28.2µM*,-3.8%,-0.6%,10.0%[38.3 µM]
COc1ccc(C(=O)NC(CC(=O)O)c2cc([N+](=O)[O-])ccc2Cl)c(SC)c1 (stereo not drawn),·,8.91µM*,12.3%,18.8%[9.22 µM],-0.3%
NNC(=O)/C=C/c1ccc(Cl)cc1Cl,·,12.6µM*,4.6%,-17.0%[46 µM],-1.9%
CCOC(=O)c1ccc(NS(=O)(=O)c2ccc(Cl)nc2)cc1,·,-7.8%,4.7%,?,2.9%
O=C(CN1CCN(c2ccccn2)CC1)Nc1ccc(OCc2ccccc2)cc1,-8.4%,?,2.6%,-10.0%,-1.6%[38.3 µM]
COc1cc(C(=S)N2CCC(C)CC2)ccc1O,14.1µM*,10µM*,-2.6%,-0.1%,30.5%[38.3 µM]

# Screening data (PubChem)
